# Assay outcomes (PubChem BioAssay)
# GCN5L2 inh: inhibitors of human GCN5L2 histone acetyltransferase. Q92830. GCN5L2 HAT assay, ThioGlo1 CoA-SH fluorescence. Potency, µM (highest dose often 58.9 µM), for the others: at the highest dose activity change, negative = inhibition, most hits filed as inhibitors. hit rate 0.21% among 390,000
#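 Compounds, pin-transferred from DMSO stocks, meet 20nM GCN5L2 for 15 min before the reaction begins with H3(1-25) peptide (75uM) and acetyl-CoA (70uM). Thiol-reactive ThioGlo1 reports CoA release over 20 min at room temperature.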
# JMJD2E inh: JMJD2E (human) inhibition. JMJD2E catalytic domain, FDH-coupled NADH fluorescence (FDH is formaldehyde dehydrogenase). Potency, µM (highest dose often 57.1 µM), without a hit: top-dose activity change, negative = inhibition, hits mostly inhibitors. hit rate 1.6% among 230,000; active means well fitted inhibition curve with a large enough effect, not every such curve was filed as active; inconclusive means small, poorly fitted or top-dose-only effect, or another doubt; inactive means no such curve, though single readings can be large or run the other way;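 further: 0% = wells with enzyme and -100% = buffer wells without enzyme; nearly all actives have a fitted effect of over 50% in size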
# BLM inh: Bloom syndrome helicase (human) inhibition. recombinant BLM DNA unwinding, fluorescence dequenching. Potency, µM (series often up to 56.1 µM), without a hit: top-dose activity change, negative = inhibition, most hits filed as inhibitors. hit rate 0.2% among 350,000. P54132;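 further: plate controls were vehicle for no effect and no enzyme for full effect; nearly all actives have a fitted effect of over 35% in size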
# TDP1 block: blocks human tyrosyl-DNA phosphodiesterase 1; hit rate 0.28% among 350,000; Potency, µM (series often up to 130 µM), for the others: at the top dose activity change, negative = inhibition, usual class: inhibitors; Q9NUW8; recombinant TDP1, AlphaScreen DNA substrate cleavage; further: nearly all actives have a fitted effect of over 40% in size
# Target sequence (Q9NUW8 whole entry, looked up): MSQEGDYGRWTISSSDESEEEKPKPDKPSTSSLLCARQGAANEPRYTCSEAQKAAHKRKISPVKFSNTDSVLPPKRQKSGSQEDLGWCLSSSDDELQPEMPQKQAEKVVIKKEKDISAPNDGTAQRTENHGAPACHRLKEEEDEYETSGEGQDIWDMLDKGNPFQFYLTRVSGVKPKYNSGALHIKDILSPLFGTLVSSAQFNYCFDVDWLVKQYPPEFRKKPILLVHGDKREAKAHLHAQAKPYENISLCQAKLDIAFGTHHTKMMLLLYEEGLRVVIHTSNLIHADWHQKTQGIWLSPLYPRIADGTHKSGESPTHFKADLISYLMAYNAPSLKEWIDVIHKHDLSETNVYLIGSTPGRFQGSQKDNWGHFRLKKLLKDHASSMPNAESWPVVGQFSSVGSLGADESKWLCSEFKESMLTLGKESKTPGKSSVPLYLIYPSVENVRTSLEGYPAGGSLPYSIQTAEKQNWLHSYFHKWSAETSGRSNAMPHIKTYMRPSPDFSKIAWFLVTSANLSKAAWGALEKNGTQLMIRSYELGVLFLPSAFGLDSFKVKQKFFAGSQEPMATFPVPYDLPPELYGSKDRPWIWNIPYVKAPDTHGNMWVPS
#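 Here, a 5' biotin and 3' phosphotyrosine-FITC DNA oligonucleotide reports Tdp1 activity: intact substrate bridges AlphaScreen beads, while cleavage leaves a 3' phosphate and drops signal. All incubations at room temperature.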
# APEX1 inh: inhibitors of human APE1 endonuclease; recombinant APE1, TAMRA/BHQ-2 abasic DNA cleavage fluorescence; hit rate 0.35% among 350,000; Potency, µM (titrated, usually from 65.8 µM), inactives show at the highest dose activity change, negative = inhibition, hits mostly inhibitors; P27695;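 further: plate controls were vehicle for no effect and reference inhibitor for full effect; nearly all actives have a fitted effect of over 55% in size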
#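 Measures dequenching upon AP-site incision of a 5'-TAMRA/3'-BHQ-2 THF-containing duplex, 50 nM; human APE1 0.75 nM after 15 min room-temperature exposure to compound; kinetic three-point read at one-minute spacing.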
# RECQ1 inh: inhibitors of human RECQ1 DNA helicase | RECQ1 DNA unwinding, red fluorescence kinetic read | hit rate 0.54% among 240,000 | Potency, µM (doses to about 57.3 µM), for the others: at the highest dose activity, negative = inhibition, hits mostly inhibitors | P46063;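 further: plate controls were vehicle for no effect and no enzyme for full effect; nearly all actives have a fitted effect of over 30% in size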
#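 50 nM RECQ1T1 preincubated 15 min with compound in Tris pH 8.0 buffer with MgCl2, DTT, Tween-20 and 2.5 ug/ml poly(dI-dC); started with 200 nM TAMRA/BHQ-2 forked duplex and 2 mM ATP. Unwinding read as fluorescence (525/598 nm), two reads 2 h apart.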
# The depositor's hits bear a star; i = inactive; ? = inconclusive; nt = no result shown; ! = not confirmed by another sample; [ ] = another dose, or the depositor's remark. Only a selection was taken, and hits are over-represented in it overall. Unless noted, the call rests on the fitted dose curve; in most records, active means well fitted curve in the direction sought with a large enough effect; inconclusive means small, poorly fitted or top-dose-only effect, or another doubt; inactive means no such curve, though single readings can be large; an effect the other way counts as inactive or inconclusive. Unless noted, on the % scale 0 is the no-effect control and ±100 the full control effect; potency means the concentration at half of the fitted maximal effect.
SMILES,GCN5L2 inh,JMJD2E inh,BLM inh,TDP1 block,APEX1 inh,RECQ1 inh
CC(C)(C)n1ncc2c(=O)n(Cc3ccc(C#N)cc3F)cnc21,nt,nt,nt,nt,-2.0%,nt
C=CCn1c(SCC(=O)NCc2ccco2)nc2ccccc2c1=O,-5.7%,-4.3%,-6.7%,0.0%,1.7%,0.1%
NS(=O)(=O)c1ccc(N=Nc2c(=O)[nH]n3c(=O)c4c([nH]c23)CCCC4)cc1,?,28.2µM*,-3.9%,9.0%,6.7%,-16.3%
CC(=O)N(/C=C1\SC(=S)N(c2ccccc2)C1=O)c1ccccc1,-8.8%,-0.5%,-7.0%,nt,-10.1%,31.6µM*
COc1ccc(-c2nc(C)c(CCNC(=O)C(=O)Nc3cc(C)cc(C)c3)s2)cc1OC,-0.8%,nt,-2.8%,6.6%,nt,nt
Cc1cc(C)nc(NS(=O)(=O)c2ccc(N/C=C/C(=O)c3ccc(Cl)cc3)cc2)n1,-4.1%,22.4µM*,-2.1%,0.0%,6.1%,-7.9%
CC1CN(C(=O)N2CCC(C(=O)NCCCc3ccccc3)CC2)c2cc(Cl)ccc2O1 (stereo unspecified),-15.9%,nt,-2.6%,1.3%,nt,nt
Cc1cnc(C(=O)OCc2nc3ccsc3c(=O)[nH]2)cn1,-13.5%,nt,nt,14.1µM*,-36.4%,nt
CCN1C(=O)/C(=C\N(C(C)=O)c2ccccc2)OC1=S,-10.3%,-2.2%,-0.3%,-2.5%,1.4%,2.9%
C#CCN1C(=O)S/C(=C\c2ccc(-c3ccc(C(=O)O)cc3C)o2)C1=O,-12.5%,nt,-26.0%,nt,?,nt
Cc1ccc(C(=O)OC(C)C(=O)c2cc(C)c(C)cc2C)o1 (stereo unspecified),-22.3%,nt,-10.5%,56.2µM*,?,nt
CC(C)N1CCc2c(sc(NC(=O)c3cc4cc([N+](=O)[O-])ccc4s3)c2C(N)=O)C1,-3.4%,-2.7%,?,-3.1%,-3.6%,0.6%
Cc1ccc(-n2nc3c(c2NC(=O)c2cccs2)CSC3)cc1,3.55µM*,1.9%,-7.2%,5.9%,-2.7%,-4.0%
Cc1cc(C)n2c(=S)[nH]nc2n1,25.1µM*,7.08µM*,0.4%,3.1%,8.1%,-1.7%
CCOc1cccc(NC(=O)c2sc3nc(-c4ccc(F)cc4)ccc3c2N)c1,35.5µM*,nt,-2.5%,-6.3%,nt,nt
COc1ccccc1-c1nc(SCC(=O)Nc2ccc(C)c(C)c2)n[nH]1,0.7%,nt,-2.8%,3.2%,nt,nt
O=C(O)c1ccccc1NS(=O)(=O)c1ccc(NNC(=S)Nc2ccc(OC(F)F)cc2)c([N+](=O)[O-])c1,22.4µM*,-19.1%,-11.6%,11.0%,13.1%,?
C#Cc1ccc([C@@H]2C=C(C(=O)NCc3ccccc3)O[C@H](OCc3ccc(CO)cc3)C2)cc1,3.3%,?,-7.5%,5.1%,-3.9%,?
COc1ccc(NC(=O)Nc2ccccc2OCc2cc(=O)n3ccccc3n2)c(OC)c1,-11.6%,nt,-18.8%,5.4%,nt,nt
NC(=O)CSc1nc2ccccc2c(=O)n1-c1ccccc1,-8.9%,nt,-6.5%,nt,-4.6%,nt
O=C(OCc1ccccc1)[C@@H]1COC(c2ccc(Br)cc2)=N1,-14.4%[88.6 µM],nt,-0.8%[75.6 µM],-1.0%,-2.8%,i
COc1cccc(NC(=O)Cn2c(CCC(=O)O)ccc2-c2ccc(Cl)cc2)c1,-4.5%,28.2µM*,3.0%,7.2%,1.3%,-9.4%
COc1cc(OC)c(C2CC(=O)N3CN(c4ccccc4C)CSC3=C2C#N)cc1OC (stereo unspecified),?,22.4µM*,-7.8%,7.4%,-7.2%,-13.1%
C(=C\c1ccco1)/C=N/n1cnnc1,-17.7%,14.1µM*,1.2%,nt,?,-11.2%
Cc1cccc(NC(=O)CN2C(=O)CCSc3ccc(S(=O)(=O)N4CCOCC4)cc32)c1C,-7.7%,nt,-6.4%,35.5µM*,?,nt
COC(=O)[C@@H]1CC2=CC(=O)CC[C@]2(C)[C@@]23O[C@@H]2C[C@@]2(C)[C@H](CC[C@@]24CCC(=O)O4)[C@@H]13,21.3%,nt,5.3%,0.0%,12.9%,-4.6%
